From PubChem BioAssay
GALK inh: qHTS Assay for Inhibitors of Human Galactokinase (GALK); hit rate 0.007% among 270,000; Purified GALK, Kinase-Glo residual ATP luminescence; Potency, µM (top dose mostly 57.5 µM), inactives show at the highest dose activity change, negative = inhibition, most hits filed as inhibitors; P51570; further: potency means the concentration at half of the fitted maximal effect
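ATP-depletion format; final 35 uM ATP, 100 uM D-galactose, 5 nM enzyme; pH 8.0 HEPES/Mg2+ buffer; 60 min RT; luminescence read 10 min after detection reagent.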
TrxR1 substrate: qHTS Assay for Substrates of Mammalian Selenoprotein Thioredoxin Reductase 1 (TrxR1): qHTS; Potency, µM (titrated, usually from 114 µM), without a hit: top-dose activity change, negative = substrate turnover; hit rate 0.01% among 390,000; Thioredoxin reductase 1, cytoplasmic (Rattus norvegicus), O89049; purified TrxR1 substrate turnover, NADPH consumption readout; further: potency means the concentration at half of the fitted maximal effect; nearly all actives have a fitted effect of over 50% in size
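Rat TrxR1, dispensed at 90 nM, was prereduced with 400 uM NADPH (final) for 5 min at ~22 deg C, then incubated with compound 15 min before 400 uM selenite. A first-read NADPH fluorescence drop versus no-compound background flagged substrates.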
TrxR1 inh: qHTS Assay for Inhibitors of Mammalian Selenoprotein Thioredoxin Reductase 1 (TrxR1): qHTS; hit rate 1% among 390,000; Thioredoxin reductase 1, cytoplasmic (Rattus norvegicus), O89049; Potency, µM (titrated, usually from 114 µM), inactives show at the top dose activity change, negative = inhibition, actives largely listed as inhibitors; recombinant rTrxR1, NADPH fluorescence consumption, selenite substrate; further: potency means the concentration at half of the fitted maximal effect; nearly all actives have a fitted effect of over 65% in size
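Rat TrxR1 (90 nM in the dispensed reagent) was pre-reduced with 400 uM NADPH for 5 min at room temperature, then incubated with compound for 15 min. After 400 uM selenite was added, NADPH fluorescence (Ex 340/Em 450 nm) was followed for 8 min.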
FBPA coupling cs: qHTS Assay for Inhibitors of Fructose-1,6-bisphosphate Aldolase from Giardia Lamblia: Coupling assay counterscreen. coupling enzyme system counterscreen, AmpLite Red fluorescence. activity change, negative = inhibition, % at 58.2 µM, hits read low. hit rate 0.67% among 290,000. AID 2472, 2010; in the data active means activity change below about -30%
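Activity here indicates interference with the coupling reaction, not aldolase inhibition. Compounds at 57.5 uM final met coupling enzymes for 10 min at RT; substrate and AmpLite Red detection followed, with a 525/598 nm fluorescence read after 20 min.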
Gal4-VP16 FLuc: VP16 counterscreen qHTS for inhibitors of ROR gamma transcriptional activity; Drosophila S2 Gal4-VP16 UAS-luciferase, luminescence, 20 h; Potency, µM (series often up to 53.6 µM), for the others: at the top dose activity, negative = inhibition, most hits filed as inhibitors; hit rate 3.5% among 310,000; AID 2546, 2010;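 further: Gal4-VP16 expression switched on by copper sulfate through the metallothionein promoter; potency means the concentration at half of the fitted maximal effect; nearly all actives have a fitted effect of over 50% in size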
RORgamma inh: qHTS for inhibitors of ROR gamma transcriptional activity | Potency, µM (highest dose often 53.6 µM), inactives show top-dose activity change, negative = inhibition, usual class: inhibitors | hit rate 5.4% among 310,000 | Drosophila S2 Gal4-RORgamma UAS-luciferase reporter, 20 h | Nuclear receptor ROR-gamma (Mus musculus), P51450 | AID 2551, 2010; further: potency means the concentration at half of the fitted maximal effect; nearly all actives have a fitted effect of over 60% in size
Target sequence (P51450 whole entry, looked up, the tested form may be a part): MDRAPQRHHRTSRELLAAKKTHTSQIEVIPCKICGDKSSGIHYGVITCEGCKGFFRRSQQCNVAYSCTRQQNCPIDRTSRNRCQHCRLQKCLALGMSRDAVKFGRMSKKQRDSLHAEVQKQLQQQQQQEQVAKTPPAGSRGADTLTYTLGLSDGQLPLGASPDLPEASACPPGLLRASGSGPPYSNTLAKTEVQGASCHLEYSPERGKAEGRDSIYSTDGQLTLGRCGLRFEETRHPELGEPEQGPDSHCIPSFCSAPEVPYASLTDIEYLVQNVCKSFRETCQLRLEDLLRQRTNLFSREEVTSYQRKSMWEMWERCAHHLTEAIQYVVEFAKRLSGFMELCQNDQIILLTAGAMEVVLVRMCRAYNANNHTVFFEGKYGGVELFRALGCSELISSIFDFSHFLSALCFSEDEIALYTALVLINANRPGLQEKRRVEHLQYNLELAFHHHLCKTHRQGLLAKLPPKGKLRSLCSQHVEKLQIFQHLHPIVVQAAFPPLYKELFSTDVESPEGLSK
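Stable Schneider cell line, Gal4 DNA-binding domain fused to ROR gamma, UAS-luciferase. Cmpd 1 hr RT → CuSO4 700 uM final → 20 hr RT → luciferase reagent 10 min → luminescence.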
* = called active by the depositor; [ ] = remark or other dose. Rows were chosen to be rich in hits. Some 5.9% of all compounds tested hit in one or more screens of this group. Unless noted, the call rests on the fitted dose curve; in most records, active means well fitted curve in the direction sought with a large enough effect; inconclusive means small, poorly fitted or top-dose-only effect, or another doubt; inactive means no such curve, though single readings can be large; an effect the other way counts as inactive or inconclusive. On the % scale 0 is the no-effect control and ±100 the full control effect.

What do the screens show for `CCOC(=O)c1cnc2ccc(Cl)cc2c1NCCN(C)C`?
GALK inh: 1%; TrxR1 substrate: 7%[57.1 µM]; TrxR1 inh: 9%[57.1 µM]; FBPA coupling cs: -57*; Gal4-VP16 FLuc: -8%; RORgamma inh: inconclusive

How did Cc1c(-c2ccc(Br)cc2)nc2ccccn12 do in these assays?
GALK inh: 4%; TrxR1 substrate: 31%; TrxR1 inh: 19%; FBPA coupling cs: 0; Gal4-VP16 FLuc: inconclusive; RORgamma inh: 10µM*

Results for Cc1cccc(CN2CCCC(C(=O)c3ccc4c5c(cccc35)CC4)C2)n1 (stereo not drawn) ?
GALK inh: 1%; TrxR1 substrate: 20%; TrxR1 inh: 5%; FBPA coupling cs: -1; Gal4-VP16 FLuc: 13µM*; RORgamma inh: 4µM*

Results for CCOC(=O)N1CCC(NC(=O)c2ccc3c(c2)N(Cc2cc(C)ccc2C)C(=O)c2ccccc2S3=O)CC1 (stereo not drawn) ?
TrxR1 substrate: -3%; TrxR1 inh: 33%

What do the screens show for `Cc1ccc2nc(N(CCCN(C)C)C(=O)c3ccc(S(=O)(=O)N4CCc5ccccc5C4)cc3)sc2c1`?
GALK inh: 0%; TrxR1 substrate: 5%[57.1 µM]; TrxR1 inh: 13%; FBPA coupling cs: 1; Gal4-VP16 FLuc: 13µM*; RORgamma inh: 10µM*

How did CCN1CCc2nc(SCC(=O)Nc3ccc(OC)cc3)c(C#N)cc2C1 do in these assays?
GALK inh: 1%; TrxR1 substrate: -1%; TrxR1 inh: 18µM*; FBPA coupling cs: -12; Gal4-VP16 FLuc: 4%; RORgamma inh: 19%

How did O=C(Nc1nc2ccccc2s1)C1CCCO1 (stereo not drawn) do in these assays?
GALK inh: 1%; TrxR1 substrate: -5%; TrxR1 inh: -6%; FBPA coupling cs: 3; Gal4-VP16 FLuc: -22%; RORgamma inh: -3%

How did O=C(CN1C(=O)c2ccccc2S1(=O)=O)c1ccc(F)c(F)c1 do in these assays?
GALK inh: -2%; TrxR1 substrate: 0%; TrxR1 inh: 8%; FBPA coupling cs: -2; Gal4-VP16 FLuc: 11µM*; RORgamma inh: 10µM*

How did CCc1ccc(C2C(C#N)=C(N)SC(N)=C2C#N)cc1 do in these assays?
GALK inh: 0%; TrxR1 substrate: -9%; TrxR1 inh: inconclusive; FBPA coupling cs: -16; Gal4-VP16 FLuc: -7%; RORgamma inh: 0%

How did Cc1nnc(SCc2nnc(-c3cccs3)o2)n1Cc1ccccc1 do in these assays?
GALK inh: -2%; TrxR1 substrate: 10%[57.1 µM]; TrxR1 inh: 16%[57.1 µM]; FBPA coupling cs: 2; Gal4-VP16 FLuc: -17%; RORgamma inh: -23%

What do the screens show for `CCOc1ccc(N(CC(=O)NC2CC3CCC2C3)S(=O)(=O)c2ccc(C)cc2)cc1` (stereo not drawn)?
GALK inh: 2%; TrxR1 substrate: -4%; TrxR1 inh: 24%; Gal4-VP16 FLuc: -4%; RORgamma inh: 0%

What do the screens show for `COc1ccc(Nc2nc(N)nc(CN3CCC(Cc4ccccc4)CC3)n2)cc1`?
GALK inh: -1%; TrxR1 substrate: 6%[57.1 µM]; TrxR1 inh: 6%[57.1 µM]; FBPA coupling cs: 0; Gal4-VP16 FLuc: inconclusive; RORgamma inh: 11µM*

What do the screens show for `Cc1cc(C)cc(NC(=S)NCCCO)c1`?
GALK inh: 2%; TrxR1 substrate: 2%; TrxR1 inh: -8%; FBPA coupling cs: 2; Gal4-VP16 FLuc: -3%; RORgamma inh: -40%
